The values that follow come from PMC11062922 (Nature Chemical Biology, 2023).

Test [1] deals with PIK3CA. Further details: species or system human, MV4-11 + K-562 + COLO205 + SK-N-BE2 + OVCAR-8. The following applies: read-out: apparent Kd; compound concentrations:100 nM and 1000 nM (sheet 'Samples'); n = 1.
Test [2] concerns TESK2. Also on record: species or system human, MV4-11 + K-562 + COLO205 + SK-N-BE2 + OVCAR-8. Conditions: read-out: apparent Kd, compound concentrations: 100 nM and 1000 nM (sheet 'Samples'), n = 1.
Test [3] deals with PIM2. Also on record: species or system human, MV4-11 + K-562 + COLO205 + SK-N-BE2 + OVCAR-8. Conditions: read-out: apparent Kd, n = 1.
Test [4] relates to PIM3. Also on record: species or system human, MV4-11 + K-562 + COLO205 + SK-N-BE2 + OVCAR-8. The following applies: read-out: apparent Kd, compound concentrations: 100 nM and 1000 nM (sheet 'Samples'), n = 1.
Test [5] has as its system PKN3. Further details: species or system human, MV4-11 + K-562 + COLO205 + SK-N-BE2 + OVCAR-8. The following applies: read-out: apparent Kd, n = 1.
The test system of test [6] is PRKD2. Further details: species or system human, MV4-11 + K-562 + COLO205 + SK-N-BE2 + OVCAR-8. The following applies: read-out: apparent Kd; compound concentrations:100 nM and 1000 nM (sheet 'Samples'); n = 1.
In test [7] the test system is PRKD3. Also on record: species or system human, MV4-11 + K-562 + COLO205 + SK-N-BE2 + OVCAR-8. Conditions: read-out: apparent Kd; compound concentrations:100 nM and 1000 nM (sheet 'Samples'); n = 1.
Test [8] relates to TAOK1. Also on record: species or system human, MV4-11 + K-562 + COLO205 + SK-N-BE2 + OVCAR-8. Conditions: read-out: apparent Kd; compound concentrations: 100 nM and 1000 nM (sheet 'Samples'), CATDS: 1; n = 1.
The test system of test [9] is RIOK2. Also on record: species or system human, MV4-11 + K-562 + COLO205 + SK-N-BE2 + OVCAR-8. The following applies: read-out: apparent Kd, compound concentrations: 100 nM and 1000 nM (sheet 'Samples'), n = 1.
For test [10], the system named is RIPK2. Further details: species or system human, MV4-11 + K-562 + COLO205 + SK-N-BE2 + OVCAR-8. The following applies: read-out: apparent Kd, compound concentrations: 100 nM and 1000 nM (sheet 'Samples'), n = 1.
The test system of test [11] is ADCK3. Conditions: read-out: apparent Kd, n = 1.
Test [12] relates to BTK. The following applies: read-out: apparent Kd, n = 1.
Test [13] has as its system CDK7. Conditions: read-out: apparent Kd, n = 1.
Test [14] has as its system MAP3K2. The following applies: read-out: apparent Kd, n = 1.
The subject of test [15] is NQO1. Conditions: read-out: apparent Kd, n = 1.
For test [16], the system named is PIK3CD. The following applies: read-out: apparent Kd, n = 1.
Test [17] relates to PRKX;PRKY. Conditions: read-out: apparent Kd, n = 1.
In test [18] the test system is STK26. Conditions: read-out: apparent Kd, n = 1.
Test [19] relates to TESK1. Conditions: read-out: apparent Kd, n = 1.
In test [20] the test system is TGFBR2. The following applies: read-out: apparent Kd, n = 1.
Setting [21] is: compound concentrations: 100 nM and 1000 nM (sheet 'Samples'), CATDS: 1.
Setting [22] is: compound concentrations:100 nM and 1000 nM (sheet 'Samples').
[23] abbreviates: compound concentrations:100 nM and 1000 nM (sheet 'Lestaurtinib' of Supplementary Table 1),run:Lestaurtinib_02422_R1,Plate:MR006.
Setting [24] is: compound concentrations:100 nM and 1000 nM (sheet 'Lestaurtinib' of Supplementary Table 1),run:Lestaurtinib_02487_R1,Plate:MR012.
Where [25] appears, read: compound concentrations:100 nM and 1000 nM (sheet 'Lestaurtinib' of Supplementary Table 1),run:Lestaurtinib_02339_R2,Plate:MR001.
Setting [26] is: compound concentrations:100 nM and 1000 nM (sheet 'Lestaurtinib' of Supplementary Table 1),run:Lestaurtinib_02443_R3,Plate:MR009.
The mark [27] stands for this setting: compound concentrations:100 nM and 1000 nM (sheet 'Lestaurtinib' of Supplementary Table 1),run:Lestaurtinib_02584_R3,Plate:MR017.

Where two headings read alike, the source gives them in different places.

For `O=c1cc(N2CCOCC2)nc2n(Cc3ccc(F)c(Cl)c3)ccn12` [GSK2297099A], the potency estimated from few doses in test [1] is 186 nM.

Take `Cl.O=S1CCN(Cc2ccc(-c3ccc4ncnc(Nc5ccc(OCc6ccccc6)c(Cl)c5)c4c3)o2)CC1` [GW583373A]: the potency estimated from few doses in [1] was 213 nM.

As to `Cc1ccccc1Cn1ccn2c(=O)cc(N3CCOCC3)nc12` [GSK2269905A], the potency estimated from few doses in [2] (CATDS: 0.33988229357461403) was 1410 nM.

On to `COc1cc(Nc2nccc(N3CCC(NC(=O)Nc4cc(C)ccc4C)C3)n2)cc(OC)c1OC` (stereo not drawn) [GSK1379762_KCGS], for which the potency estimated from few doses in test [3] (setting [21]) was 1940 nM.

For `O=C1Nc2ccc(I)cc2C1=Cc1cc(Br)c(O)c(Br)c1` [GW305074X_KCGS], the potency estimated from few doses in test [3] (setting [22]) was 2090 nM.

Regarding `Cc1cc(-c2ccc3c(c2)CC[C@@H](N[C@@H](C)c2ccccc2)C3)cnc1N.Cc1cc(-c2ccc3c(c2)CC[C@@H](N[C@@H](C)c2ccccc2)C3)cnc1N.Cl.Cl` [GW412617A], the potency estimated from few doses in test [4] (CATDS: 0.55054057410094004) was 1020 nM; in test [2] (CATDS: 0.45795860987145298) it was 1470 nM.

Take `CCSc1ccc(-c2nc3n(c2-c2ccncc2)CCC3)cc1.CCSc1ccc(-c2nc3n(c2-c2ccncc2)CCC3)cc1.Cl.Cl` [SKF-106164-A2]: in [4] (CATDS: 1), the potency estimated from few doses is 1300 nM.

On to `CCn1c(-c2nonc2N)nc2ccccc21` [SB-693162], for which the potency estimated from few doses in test [5] (setting [22]) was 1280 nM.

Turning to `Cc1cccc(-c2nc(Nc3ccc4c(cnn4C)c3)c3ccccc3n2)n1` [GW876731X], the potency estimated from few doses is 26.7 nM in [6] and 32.8 nM in [7].

On to `Cc1nnc(-c2ccc(C)c(-c3ccc(C(=O)Nc4ccc(NS(C)(=O)=O)cc4)cc3)c2)o1` [GW702865X], for which the potency estimated from few doses in test [8] is 1620 nM.

For the molecule `Cc1cccc(-c2n[nH]cc2-c2ccc3ncccc3n2)n1` [GW786460X], the potency estimated from few doses in test [6] was 465 nM; in test [7], 640 nM.

In the case of `CC1=C(C(=O)Nc2cc3cn[nH]c3cc2F)C(c2ccc(C(F)(F)F)cc2)CC(=O)N1` (stereo not drawn) [GSK429286A], the potency estimated from few doses in test [5] (compound concentrations: 100 nM and 1000 nM (sheet 'Samples'), CATDS: 0.172679408369589) was 1700 nM.

As to `Cc1nn(-c2ccccc2)c(O)c1C(=O)c1ccccc1` [RO1151080-000], the potency estimated from few doses in [2] (CATDS: 1) was 1360 nM.

Consider `O=C(NCCNc1ccnc(Nc2ccc(F)cc2)n1)Nc1ccc2c(c1)OCO2` [GSK1379882A], for which the potency estimated from few doses in test [8] is 1250 nM.

With `COc1ccc2ncn(-c3cc(O[C@H](C)c4ccccc4C(F)(F)F)c(C(N)=O)s3)c2c1` [GSK317315A], the potency estimated from few doses in test [9] (CATDS: 0.34769297632871299) is 1940 nM.

On to `Cc1cc(O)cc(C)c1/C=C/c1cncc(C(=O)OC(C)(C)C)c1` [GW439255X], for which the potency estimated from few doses in test [10] (CATDS: 1) is 437 nM.

Regarding Lestaurtinib, the potency estimated from few doses was 1630 nM in [11] (compound concentrations:100 nM and 1000 nM (sheet 'Lestaurtinib' of Supplementary Table 1),run:Lestaurtinib_02364_R1,Plate:MR002); 80.8 nM in test [11] (setting [23]); 474 nM in test [11] (compound concentrations:100 nM and 1000 nM (sheet 'Lestaurtinib' of Supplementary Table 1),run:Lestaurtinib_02437_R3,Plate:MR007); 1620 nM in test [11] (compound concentrations:100 nM and 1000 nM (sheet 'Lestaurtinib' of Supplementary Table 1),run:Lestaurtinib_02572_R1,Plate:MR015); 760 nM in test [12] (setting [23]); 385 nM in test [12] (setting [24]). In addition, the potency estimated from few doses in [13] (setting [24]) was 132 nM; in test [13] (compound concentrations:100 nM and 1000 nM (sheet 'Lestaurtinib' of Supplementary Table 1),run:Lestaurtinib_02496_R2,Plate:MR013) it was 1590 nM; in test [14] (setting [25]), 2130 nM; in test [14] (setting [26]) it was 2170 nM; in test [15] (compound concentrations:100 nM and 1000 nM (sheet 'Lestaurtinib' of Supplementary Table 1),run:Lestaurtinib_02438_R3,Plate:MR008), 1600 nM; in test [15] (compound concentrations:100 nM and 1000 nM (sheet 'Lestaurtinib' of Supplementary Table 1),run:Lestaurtinib_02765_R1,Plate:MR026), 1440 nM. The potency estimated from few doses in test [15] (compound concentrations:100 nM and 1000 nM (sheet 'Lestaurtinib' of Supplementary Table 1),run:Lestaurtinib_03172_R1,Plate:MR031) is 1700 nM; in test [16] (setting [25]), 190 nM; in [16] (compound concentrations:100 nM and 1000 nM (sheet 'Lestaurtinib' of Supplementary Table 1),run:Lestaurtinib_02577_R3,Plate:MR016), 12.4 nM; in test [17] (setting [26]), 1430 nM; in test [17] (compound concentrations:100 nM and 1000 nM (sheet 'Lestaurtinib' of Supplementary Table 1),run:Lestaurtinib_02896_R3,Plate:MR030), 2210 nM; in [18] (compound concentrations:100 nM and 1000 nM (sheet 'Lestaurtinib' of Supplementary Table 1),run:Lestaurtinib_02407_R1,Plate:MR005), 1700 nM. The potency estimated from few doses in test [18] (compound concentrations:100 nM and 1000 nM (sheet 'Lestaurtinib' of Supplementary Table 1),run:Lestaurtinib_02473_R3,Plate:MR010) is 2250 nM; in [18] (setting [27]), 2350 nM; in [19] (compound concentrations:100 nM and 1000 nM (sheet 'Lestaurtinib' of Supplementary Table 1),run:Lestaurtinib_02482_R3,Plate:MR011) it was 1960 nM; in [19] (setting [24]), 1310 nM; in test [19] (setting [27]), 1960 nM; in test [19] (compound concentrations:100 nM and 1000 nM (sheet 'Lestaurtinib' of Supplementary Table 1),run:Lestaurtinib_02748_R2,Plate:MR024), 994 nM. The potency estimated from few doses in test [20] (setting [26]) was 1570 nM; in test [20] (compound concentrations:100 nM and 1000 nM (sheet 'Lestaurtinib' of Supplementary Table 1),run:Lestaurtinib_03172_R3,Plate:MR031) it was 2210 nM; in test [20] (compound concentrations:100 nM and 1000 nM (sheet 'Lestaurtinib' of Supplementary Table 1),run:Lestaurtinib_03252_R2,Plate:MR032), 2120 nM.

Consider `CNC(=O)c1cncc(/C=C/c2c(Cl)cccc2Cl)c1` [GW445014X], for which, in test [10] (CATDS: 1), the potency estimated from few doses was 773 nM.

Take `Cl.c1ccc(Oc2ccc(Nc3ncc(-c4ccccc4)o3)cc2)cc1` [GW641155A]: the potency estimated from few doses in [9] (CATDS: 1) was 2140 nM.

As for `CCn1c(-c2nonc2N)nc2c(N3CCCC3)nccc21` [SB-744941], the potency estimated from few doses in test [5] (setting [21]) is 2110 nM.

With `CNC(=O)c1cncc(/C=C/c2ccccc2C)c1` [GW445015X], the potency estimated from few doses in test [10] (CATDS: 1) was 795 nM.

On to `c1ccc(Oc2ccc(Nc3ccnc4ccc(-c5ccccn5)cc34)cc2)cc1` [GW407034X], for which the potency estimated from few doses in [10] (CATDS: 0.62079920866718596) is 189 nM.
